LGR2 antag – inhibitors of bursicon-induced LGR2 CRE-luciferase signal, primary screen, cell-based, HEK293, CRE-luciferase reporter, bursicon stimulation | Drosophila bursicon receptor LGR2 (rickets) | bursicon-stimulated, 4 h | inhibition, % at 9.99 µM | 380,000 tested, 0.35% active | AID 720647, 2013;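 active means drop in luminescence signal, shown as inhibition above about 50% in the replicate tests, limit read from the data, passing the limit was not always enough; inconclusive means probably only some replicates passing the limit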;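 further: agonist challenge used bursicon conditioned medium at about half maximal strength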
CF NFkB inh – inhibitors of PAF-induced NF-kB signaling, primary screen, cell-based, GFP fluorescence, uHTS. AID 588850, 2011. inhibition, % at 5 µM. 360,000 tested, 0.86% active. KKLEB NF-kB-GFP reporter, GFP fluorescence overnight;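 active means at least 50% inhibition at 5 µM, scaled per plate between neutral and stimulator controls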;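 further: PAF is a Pseudomonas aeruginosa culture filtrate used as stimulus; plate controls were PAF-stimulated DMSO wells for no effect and unstimulated DMSO wells for full effect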
hiPSC survival – enhancers of single-cell hiPSC survival, primary screen, ATPlite luminescence | 100% = ROCK inhibitor wells, 0% = DMSO | survival enhancement, % at 20 µM | 360,000 tested, 0.044% active; in the data active means survival enhancement above about 18%;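 further: cells exposed to compounds for 16 hours before the ATP read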
KKLEB tox – cytotoxicity in KKLEB CF airway cells, primary screen, cytotoxicity control for CF NF-kB inhibitor project, cell-based, uHTS, fluorescence assay plates | KKLEB CF airway cells viability, ATPlite luminescence, overnight; stronger effect = lower value; cells stimulated with P. aeruginosa culture filtrate | activity change (cytotoxicity), % at 5 µM | 360,000 tested, 0.36% active;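 active means corrected activity change at or below -50% at 5 µM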
HIF-2a inh – HIF-2a reporter inhibitors, primary screen, luminescence, 786-0 RCC cells. AID 624352, 2012. inhibition, % at 18.8 µM. 786-0 RCC cells HIF-2a reporter, luciferase luminescence, overnight. 360,000 tested, 0.72% active;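 active means inhibition of the luminescence signal of 40% or more relative to plate controls, in a single-dose primary screen at 18.75 µM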
TWEAK Fn14 block – inhibitors of TWEAK-Fn14 signaling, primary screen, luciferase reporter cells, uHTS; TWEAK-stimulated Fn14 reporter cells, luciferase luminescence, 8 h; inhibition, % at 10 µM; 360,000 tested, 2% active; in the data active means inhibition above about 50%
An asterisk follows results filed as active. Sampled rows, rich in hits. Any-hit rate of the full collection: about 2.3%.

`CCCNC(=O)C[C@@H]1CC[C@H]2[C@H](COc3ccc(NC(=O)c4cccs4)cc3C(=O)N2C)O1` gave LGR2 antag 0.
C[C@@H]1CN([C@@H](C)CO)C(=O)c2cc(-c3ccncc3)cnc2O[C@@H]1CN(C)C(=O)Cc1cccnc1 was read as LGR2 antag -9.
For COc1cccc(CNc2nc3cc(-c4ccsc4)sc3c(=O)n2C)c1OC the results were LGR2 antag -15, CF NFkB inh -2, hiPSC survival 4, KKLEB tox -15, HIF-2a inh -46 and TWEAK Fn14 block 82*.
`CC(C)NC(=O)NCC[C@H]1CC[C@@H](NC(=O)CN(C)C)[C@@H](CO)O1` gave LGR2 antag 6.
Screening CCNc1nc(NCC)nc(OCCOC(=O)COc2ccc(Cl)cc2Cl)n1 returned CF NFkB inh 3, hiPSC survival 1, KKLEB tox -6, HIF-2a inh 6 and TWEAK Fn14 block 86*.
COc1ccc2oc(-c3ccccc3)cc(=O)c2c1 was read as LGR2 antag 64*, CF NFkB inh -13, hiPSC survival 1, KKLEB tox -36, HIF-2a inh -15 and TWEAK Fn14 block 74*.
`COc1ccc(-c2cn3c4c(sc3n2)CCCC4)cc1` gave CF NFkB inh -10, hiPSC survival -4, KKLEB tox -67*, HIF-2a inh -19 and TWEAK Fn14 block 73*.
Screening C[C@@H]1CN([C@@H](C)CO)C(=O)c2c(c3ccccc3n2C)-c2ccccc2CO[C@H]1CN(C)Cc1cccc2c1OCCCO2 returned LGR2 antag 2.
Screening CC(C)=CCc1cc([C@@H]2COc3c(ccc4c3C=CC(C)(C)O4)C2)c(O)cc1O returned LGR2 antag 14, CF NFkB inh -8, hiPSC survival 0, KKLEB tox -6, HIF-2a inh -4 and TWEAK Fn14 block 63*.
`CO[C@@H]1CN(C)C(=O)c2ccc(NC(C)=O)cc2OC[C@H](C)N(C(=O)c2ccncc2)C[C@@H]1C` gave LGR2 antag 16.
For Clc1ccc(-n2ncc3c(N4CCCC4)ncnc32)cc1 the results were LGR2 antag 73*, CF NFkB inh -21, hiPSC survival -3, KKLEB tox -42, HIF-2a inh -37 and TWEAK Fn14 block 100*.
For O=C(COc1ccccc1)NNc1nc2c(F)cc(F)cc2s1 the results were LGR2 antag 16, CF NFkB inh 6, hiPSC survival -2, KKLEB tox -9, HIF-2a inh 7 and TWEAK Fn14 block 3.
`COc1cc(/C=N/NC(=O)Cc2ccccc2)ccc1Oc1ccc([N+](=O)[O-])cc1[N+](=O)[O-]` gave LGR2 antag 1, CF NFkB inh 9, hiPSC survival -2, KKLEB tox 0, HIF-2a inh -1 and TWEAK Fn14 block 52*.
`COc1ccc(OC)c(NC(=O)CSc2nc3ccccc3c(=O)n2CCNC(C)=O)c1` gave CF NFkB inh -9, hiPSC survival -1, KKLEB tox -8, HIF-2a inh 23 and TWEAK Fn14 block 76*.
For CSc1nc(N)nc(SCCS(=O)(=O)c2ccc(Cl)cc2)c1C#N the results were CF NFkB inh 24, hiPSC survival 4, KKLEB tox -65*, HIF-2a inh -4 and TWEAK Fn14 block 20.
For CO[C@@H]1CN(C)C(=O)c2ccc(NC(C)=O)cc2OC[C@H](C)N(CCc2ccccc2)C[C@H]1C the results were LGR2 antag 7.
